Screening data as filed in PubChem BioAssay.
HepG2 viability = HepG2 cytotoxicity, counter-screen for TGF-b inhibitors. HepG2 CAGA-GFP viability, ATP luminescence, 18 h. AID 588856. hit rate 0.76% among 410,000. Potency, µM (top dose mostly 46.1 µM), for the others: at the top dose activity change, negative = cytotoxicity, actives largely listed as cytotoxic; note: potency is the fitted concentration of half-maximal effect
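HepG2 CAGA-GFP cells (1000/well, DMEM with 1% FBS) received compound, then TGF-beta at 500 pg/mL final, and were incubated 18 hours at 37 degrees C. Viability was read by CellTiter-Glo luminescence. Media-only wells were set as complete cell-killing and DMSO as no toxicity.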
IL-1B inflam inh = inhibitors of inflammasome signaling (IL-1 beta secretion); THP-1 LPS/ATP IL-1B secretion, AlphaLISA, 16 h; stronger effect = lower value; activity change, % at 57.5 µM; hit rate 4.7% among 360,000; AID 743279; in the data active = activity change below about -50%; inconclusive = mostly about -30% to -49%; note: % is set by controls: 0 for no effect and ±100 for the full control effect
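Secreted IL-1B measured by AlphaLISA bead assay after 16 h compound exposure of THP-1 cells; compounds (final up to 57.5 uM) added 1 h before LPS (250 ng/mL) and ATP (1.25 mM) stimulation; lower signal means less secretion.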
TDP1 block = inhibitors of human tyrosyl-DNA phosphodiesterase TDP1 | Q9NUW8 | recombinant TDP1, AlphaScreen DNA substrate cleavage | Potency, µM (highest dose often 130 µM), without a hit: at the top dose activity change, negative = inhibition, actives largely listed as inhibitors | hit rate 0.28% among 350,000 | AID 485290; note: potency is the fitted concentration of half-maximal effect; % is set by controls: 0 for no effect and ±100 for the full control effect; nearly all actives have a fitted effect of over 40% in size
Target sequence (Q9NUW8 whole entry, looked up): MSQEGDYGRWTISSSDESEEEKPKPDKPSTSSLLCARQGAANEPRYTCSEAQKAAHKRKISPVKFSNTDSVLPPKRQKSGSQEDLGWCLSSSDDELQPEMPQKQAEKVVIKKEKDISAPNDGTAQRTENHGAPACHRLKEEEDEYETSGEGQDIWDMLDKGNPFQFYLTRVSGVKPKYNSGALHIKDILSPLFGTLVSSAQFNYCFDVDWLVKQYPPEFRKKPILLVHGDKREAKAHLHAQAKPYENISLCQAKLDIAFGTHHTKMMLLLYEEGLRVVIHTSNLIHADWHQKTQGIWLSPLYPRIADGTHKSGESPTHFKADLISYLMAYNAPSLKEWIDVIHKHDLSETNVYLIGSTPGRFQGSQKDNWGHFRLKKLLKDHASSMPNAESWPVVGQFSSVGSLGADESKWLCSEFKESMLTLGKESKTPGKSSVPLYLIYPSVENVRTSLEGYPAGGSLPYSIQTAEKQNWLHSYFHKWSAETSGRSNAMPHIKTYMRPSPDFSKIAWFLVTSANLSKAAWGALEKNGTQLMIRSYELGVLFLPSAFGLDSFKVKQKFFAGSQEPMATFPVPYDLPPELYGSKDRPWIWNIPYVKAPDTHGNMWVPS
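E. coli-derived human Tdp1, 1 nM final. Cpd preinc 15 min RT; substrate 15 nM final, 5 min RT; AS bead mix 10 ug/ml final, 10 min RT. Signal loss = tyrosine-FITC cleavage. No-enzyme wells = max signal.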
TDP1 cell noCPT = qHTS for Inhibitors of human tyrosyl-DNA phosphodiesterase 1 (TDP1): qHTS in cells in absence of CPT | DT40 Tdp1-/- hTDP1 cells, no CPT, ATP luminescence, 48 h | Potency, µM (titrated, usually from 46.2 µM), without a hit: at the top dose activity change, negative = growth inhibition, usual class: inhibitors | hit rate 15% among 420,000 | AID 686978, 2013; note: potency is the fitted concentration of half-maximal effect; % is set by controls: 0 for no effect and ±100 for the full control effect; nearly all actives have a fitted effect of over 55% in size
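A cellular qHTS used chicken DT40 cells lacking endogenous Tdp1 but carrying stably transfected human TDP1. Compounds were applied without camptothecin, and cell growth kinetics were judged by ATP-dependent luminescence after ≥48 hr.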
TGFb inhibitor = blocks TGF-b signaling; HepG2 CAGA-GFP TGF-b/SMAD3 reporter, GFP fluorescence, 18 h; TGF-beta stimulated, 500 pg/mL final; hit rate 1.2% among 410,000; AID 588855; Potency, µM (titrated, usually from 46.1 µM), without a hit: at the highest dose activity, negative = inhibition, most hits filed as inhibitors; note: potency is the fitted concentration of half-maximal effect; % is set by controls: 0 for no effect and ±100 for the full control effect; nearly all actives have a fitted effect of over 65% in size
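GFP signal (ex488/em500-530) from TGF-beta-stimulated HEPG2 CAGA-GFP cells, 500 pg/mL final, 18 h at 37 degrees C in DMEM plus 1% FBS, normalized to unstimulated and DMSO-stimulated controls.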
DT40 TDP1 CPT = DT40-hTDP1 cell growth loss with CPT. Potency, µM (highest dose often 46.2 µM), without a hit: at the top dose activity change, negative = growth inhibition, hits mostly inhibitors. chicken DT40 Tdp1-/-;hTDP1 cells + 20 nM CPT, ATP luminescence, 48 h. hit rate 12% among 420,000; note: potency is the fitted concentration of half-maximal effect; % is set by controls: 0 for no effect and ±100 for the full control effect; nearly all actives have a fitted effect of over 55% in size
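Chicken DT40 Tdp1-/- cells complemented with human TDP1, 400 cells/well, exposed to compounds plus 20 nM camptothecin for at least 48 h at 37 C; viability read as ATP content by CellTiter-Glo luminescence.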
Numbers without * were called inactive; ? = inconclusive; · = no result given; [ ] = another dose, or the depositor's remark. Sampled rows, rich in hits. Any-hit rate of the full collection: about 18%. Unless noted, calls come from the whole dose curve; as a rule, active = well fitted curve in the direction sought with a large enough effect; inconclusive = small, poorly fitted or top-dose-only effect, or another doubt; inactive = no such curve, though single readings can be large; an effect the other way counts as inactive or inconclusive.

SMILES | HepG2 viability | IL-1B inflam inh | TDP1 block | TDP1 cell noCPT | TGFb inhibitor | DT40 TDP1 CPT
COc1cccc(NC(=O)c2cn(C)c(=O)c3cc(OC)c(OC)cc23)c1 | 2.0% | 8.3 | 1.0% | 14.6µM* | -0.6% | 8.2µM*
CCC(CC)C(=O)Nc1cccc(-c2nc3ccccc3s2)c1 | -32.7% | · | 1.6% | ? | -20.6% | 20.6µM*
COc1ccc(CC(=O)Nc2sc3c(c2C(=O)Nc2cccc(Cl)c2)CCCCC3)cc1 | 17.8µM* | · | 3.1%[12.3 µM] | ? | ? | ?
O=C(NCc1ccco1)/C(=C\C=C\c1ccccc1)NC(=O)c1ccccc1Br | 2.0% | 0.0 | 3.7% | ? | -7.8% | -16.2%
Cc1ccc(C)c(N(C)S(=O)(=O)c2ccc3[nH]cc(C(=O)NCCN4CCOCC4)c(=O)c3c2)c1 | 34.9% | -63.1* | 5.1% | ? | 18.7% | -24.5%
Cc1ccc2cc(C)c3nnc(SCc4ccc(C(=O)O)cc4)n3c2c1C | -98.1% | 28.7 | -4.3% | -4.1% | -7.4% | -17.6%
COc1cc[n+]([O-])cc1[N+](=O)[O-] | -7.9% | -19.3 | · | 2.31µM* | -5.2% | ?
CC(C(=O)Nc1ccc(Br)cc1)N(C)CC(=O)NCc1ccco1 (stereo not given) | -5.6% | 10.5 | 4.2% | ? | -9.6% | ?
C(=C\c1ccccn1)/c1ccccn1 | -7.9% | -6.0 | 5.5% | -15.8% | -18.4% | 3.8%
COc1cccc(C(=O)Nc2ccccc2N2CCN(C(=O)c3ccccc3)CC2)c1 | -17.7% | -22.8 | -0.1% | 20.6µM* | -2.0% | ?
CCOc1ccc(S(=O)(=O)n2c(C)nc3ccccc32)cc1 | -3.8% | 42.0 | -2.6% | 20.6µM* | -12.0% | ?
Cc1ncccc1C(=O)N1CCCC(C(=O)c2ccc3c4c(cccc24)CC3)C1 (stereo not given) | -5.1% | -6.4 | -3.0% | ? | ? | ?
COc1cccc(N2CCN(C(=O)C3CCCN(S(=O)(=O)c4cccc5nsnc45)C3)CC2)c1 (stereo not given) | -19.9% | · | 2.3% | 9.2µM* | ? | 9.2µM*
COc1ccc(-n2nc(C(=O)NCC(=O)N3CCN(Cc4ccccc4)CC3)c3ccccc3c2=O)c(OC)c1 | -5.5% | -16.9 | 5.7% | ? | 2.2% | -19.7%
Cc1cccnc1NC(=O)c1ccc2c(c1)OCCO2 | 1.5% | -5.0 | 0.7%[0.505 µM] | -8.9% | -0.7% | 0.8%
Cc1ccccc1CNc1ncnc2c1ncn2C1OC(CO)C(O)C1O (stereo not given) | · | · | 8.0%[56.1 µM] | · | · | ·
CC1CN(C(=O)CCC(=O)NCc2cccc(Cl)c2)c2ccccc2S1 (stereo not given) | -25.4% | · | -1.0% | -28.4% | · | -25.3%
COc1nc(N)c(C#N)c(-c2ccc(N(C)CCC#N)cc2)c1C#N | -31.0% | ? | · | 7.31µM* | 10.4% | 18.4µM*
COc1cc(OC)cc(C(=O)Nc2cccc(-c3cn4ccsc4n3)c2)c1 | -32.7% | · | 8.8% | 18.4µM* | -23.4% | 13µM*
COC(=O)C1=C(C)NC(C)=C([N+](=O)[O-])[C@@H]1c1ccccc1C(F)(F)F | · | · | 10.2% | 29.9µM* | · | 29.9µM*
COc1ccc(Cl)cc1C(=O)NNC(=O)c1cc2ccccc2o1 | -38.5% | -10.0 | -3.5% | ? | -20.8% | 4.1%
Cc1ccccc1/C=N\NC(=O)c1ccccc1-n1cccc1 | 0.0% | 6.7 | 2.4% | -18.8% | 39.6% | 0.4%
Cc1ccc(N(C)S(=O)(=O)c2ccc3[nH]cc(C(=O)NCCCN4CCOCC4)c(=O)c3c2)cc1C | 5.0% | 10.1 | 1.7% | -20.6% | 25.8% | -13.5%
O=C(Nc1cccc(Cl)c1)C1COc2ccccc2O1 (stereo not given) | -11.9% | -1.2 | -5.5% | 7.9% | -6.7% | -10.8%
CN1c2ccccc2C(C)(C)C12CCCC(=O)N2 (stereo not given) | -44.8% | 18.2 | 9.5% | ? | 29.5% | 29.1µM*
SMILES | HepG2 viability | IL-1B inflam inh | TDP1 block | TDP1 cell noCPT | TGFb inhibitor | DT40 TDP1 CPT
C[C@H]1CN([C@@H](C)CO)C(=O)Cc2cc(NC(=O)CCC(F)(F)F)ccc2O[C@H]1CN(C)S(=O)(=O)c1ccc(F)cc1 | -1.7% | 54.2 | 0.6% | 6.51µM* | -4.3% | 7.31µM*
CC(=O)N1CCN(S(=O)(=O)c2cccc(C(=O)OCc3ccc(C(C)(C)C)cc3)c2)CC1 | -12.4% | 14.6 | ? | 8.2µM* | -15.7% | 7.31µM*
COc1cccc(/C=N/NC(=O)N/N=C/c2cccc(OC)c2O)c1O | -11.0% | -96.8* | · | 3.66µM* | -9.6% | ?
Cc1ccccc1OCC(=O)Nc1nc(-c2ccncc2)cs1 | -28.4% | 12.7 | 0.7% | 14.6µM* | -4.7% | 20.6µM*
Cc1cc(N2CCN(C)CC2)nc2ccc(NC(=O)c3cccnc3Cl)cc12 | -2.0% | -20.7 | 3.5% | 4.9% | 2.0% | -12.3%
Cc1cccc(NC(=O)Cn2nc(N3CCN(c4ccccc4)CC3)ccc2=O)c1C | -13.1% | · | 2.6% | ? | -4.8% | ?
COc1cc(NC(=O)c2cccc(C)c2)ccc1NC(=O)c1cc2ccccc2o1 | -11.6% | 21.4 | · | 3.66µM* | -2.8% | ?
Cc1cc(C)cc(-n2c(C)cc(/C=N/NC(=O)c3ccncc3)c2C)c1 | -17.2% | 1.5 | 8.1% | -22.1% | 2.6% | -5.6%
Cc1cccc(C(=O)Nc2sc(C(=O)N3CCCC3)c(C)c2C#N)c1 | 2.6% | -17.0 | 5.9% | ? | 10.4% | ?
Cc1c(Cl)cccc1N=C(N)N=C(N)N | -0.5% | -5.1 | 6.0% | 23.1µM* | -10.1% | ?
CC(=O)NC12CC3CC(C1)CC(C(=O)Nc1nc4ccc(F)cc4s1)(C3)C2 | -34.6% | ? | 6.8% | 25.9µM* | 0.0% | ?
CCc1nc2ccc(C(=O)NCCc3ccccn3)cn2c1N(C)Cc1cccs1 | 1.6% | -21.3 | · | 18.4µM* | -1.3% | ?
CCO[C@H]1OC(C(=O)NCc2nc3ccccc3[nH]2)=C[C@@H](c2cn(C(C)=O)c3ccccc23)[C@@H]1CCCO | 0.0% | -13.6 | · | 18.4µM* | ? | ?
COC(=O)c1cc(CSc2nnc(-c3ccccc3)c(-c3ccccc3)n2)oc1C | 1.4% | -16.2 | 8.2% | 20.6µM* | ? | 23.1µM*
O=C(Cn1ncc2c1-c1ccccc1OC2)N1CCN(c2ccccc2F)CC1 | 2.2% | · | -2.0% | 18.4µM* | -16.5% | ?
